Results with a measured potency or affinity are listed apart. A number with no mark means an inactive call. No rule for the calls is given here.

Data on 14 molecules can be found in PubChem BioAssay AID743446 (Broad Institute, 2014).

This assay in a line: HEK293 cell cytotoxicity, dose response, cytotoxicity control, plate reader, cherry-picked samples (AID 743446). As to conditions: stronger effect = lower value; at 26 µM unless noted.
Turning to `Cc1ccc2nc(-c3ccc(NC(=O)COC(=O)c4ccco4)cc3)sc2c1`, the max activity is -11.7% [at 1.6 µM].

As for `Cc1cnc(NC(=O)COc2ccccc2Cl)s1`, the max activity was 11.6%. As for `C[C@H](CO)N1C[C@H](C)[C@H](CN(C)C(=O)Nc2ccccc2)OCCCC[C@H](C)Oc2ccc(NC(=O)Nc3ccccc3)cc2C1=O`, the max activity is 21.5%. The same measure for `Cc1ccc(S(=O)(=O)N2[C@@H](CO)CO[C@H]2CC(=O)OCc2ccccc2)cc1`: 42.9% [at 12 µM]; for `COc1ccc(-c2cc(C)nc3c(-c4ccccc4)cnn23)cc1`: -10.2%. Turning to `c1ccc(-c2cn3c4c(sc3n2)CCCC4)cc1`, the max activity was -19.5%. The value for `CCC(=O)N(C)C[C@H]1Oc2cc(C#CCC(C)C)ccc2S(=O)(=O)N([C@H](C)CO)C[C@@H]1C` was 21.8% [at 0.05 µM]; that for `c1nc(CCO[C@H]2CCCCO2)cc2cc3c(cc12)OCO3` was 9.43%; that for `O=C(Nc1cc(S(=O)(=O)Nc2ccccc2Cl)ccc1O)c1ccc(F)cc1F` was -13.9% [at 0.8 µM]. Regarding `C[C@H](CO)N1C[C@H](C)[C@H](CN(C)C(=O)Nc2ccc(F)cc2)OCCCC[C@H](C)Oc2ccc(NC(=O)C3CCCCC3)cc2C1=O`, the max activity is -10.8% [at 6 µM].

On to `O=C(CN1C(=O)c2ccccc2S1(=O)=O)c1ccc(F)cc1`, for which the max activity was 63.1%. For `CCOc1ccc(-c2cnc3ccccc3n2)cc1`, the max activity was 16.5% [at 0.38 µM]. For `CCCCc1ccc(NC(=O)c2cnccn2)cc1`, the max activity was -14.3% [at 3 µM]. Consider `O=C(Nc1cccnc1)c1cc(-c2ccc3c(c2)OCO3)on1`, for which the max activity is 26.9% [at 12 µM].
